DT40 TDP1 no CPT – qHTS for Inhibitors of human tyrosyl-DNA phosphodiesterase 1 (TDP1): qHTS in cells in absence of CPT; DT40 Tdp1-/- hTDP1 cells, no CPT, ATP luminescence, 48 h; Potency, µM (series often up to 46.2 µM), inactives show top-dose activity change, negative = growth inhibition, usual class: inhibitors; 420,000 tested, 15% active; also: potency is read from the fitted curve at half-maximal effect; nearly all actives have a fitted effect of over 55% in size
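DT40 Tdp1-/-;hTDP1 cells, no CPT (DMSO vehicle only), 400 cells/well; compounds pin-transferred; ≥48 hr, 37 °C; CellTiter-Glo 30 min RT dark, luminescence read.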
HT1080 IDH1KD tx – qHTS for induction of synthetic lethality in tumor cells producing 2HG: qHTS for the HT-1080-IDH1KD cell line; HT-1080 IDH1 knockdown viability, ATP luminescence, 48 h; 360,000 tested, 2% active; AID 686971, 2013; Potency, µM (titrated, usually from 46.1 µM), inactives show at the top dose activity, negative = toxicity, most hits filed as cytotoxic;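 also: potency is read from the fitted curve at half-maximal effect; 0% = DMSO wells and -100% = cell-free medium wells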
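CellTiter-Glo luminescence after 48 h compound exposure at 37 degrees C of IDH1-knockdown HT-1080 cells in 5% FBS RPMI. %Activity scaled between DMSO wells and cell-free media wells, with curves fitted and assigned curve classes.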
IL-1B inflam inh – qHTS for Inhibitors of Inflammasome Signaling: IL-1-beta AlphaLISA Primary Screen. THP-1 LPS/ATP IL-1B secretion, AlphaLISA, 16 h; hits give low values. activity change, % at 57.5 µM. 360,000 tested, 4.7% active; in the data active = activity change below about -50%; inconclusive = mostly about -30% to -49%
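THP-1 cells pretreated 1 hr with compounds (up to 57.5 uM final), then stimulated with LPS (250 ng/mL final) plus ATP (1.25 mM final); secreted IL-1B measured by AlphaLISA after 16 hr, decreased signal indicating inhibition.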
HT1080-NT tox – qHTS for induction of synthetic lethality in tumor cells producing 2HG: qHTS for the HT-1080-NT fibrosarcoma cell line; HT-1080-NT fibrosarcoma viability, CellTiter-Glo ATP luminescence, 48 h; Potency, µM (series often up to 46.1 µM), for inactives: at the top dose activity, negative = less viability, usual class: cytotoxic; 360,000 tested, 1.6% active; AID 686970, 2013;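 also: NT is the 2HG producing partner of a matched IDH1 knockdown line; potency is read from the fitted curve at half-maximal effect; 0% = DMSO-treated cells and -100% = media-only wells without cells; nearly all actives have a fitted effect of over 55% in size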
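Fibrosarcoma NT cells, 750 per well in 5% FBS RPMI, were exposed to compound for 48 hours. Viability: CellTiter-Glo luminescence.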
DT40 TDP1 CPT – qHTS for Inhibitors of human tyrosyl-DNA phosphodiesterase 1 (TDP1): qHTS in cells in presence of CPT; chicken DT40 Tdp1-/-;hTDP1 cells + 20 nM CPT, ATP luminescence, 48 h; Potency, µM (highest dose often 46.2 µM), for inactives: at the top dose activity change, negative = growth inhibition, usual class: inhibitors; 420,000 tested, 12% active; AID 686979, 2013; also: potency is read from the fitted curve at half-maximal effect; nearly all actives have a fitted effect of over 55% in size
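Chicken DT40 Tdp1-/- cells complemented with human TDP1, 400 cells/well, exposed to compounds plus 20 nM camptothecin for at least 48 h at 37 C; viability read as ATP content by CellTiter-Glo luminescence.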
Numbers without * were called inactive; ? = inconclusive; · = no result shown. This is a sample that favours compounds with a hit; in the whole collection about 19% have one here. Unless noted, calls follow the shape of the dose curve; as a rule, active = well fitted curve in the direction sought with a large enough effect; inconclusive = small, poorly fitted or top-dose-only effect, or another doubt; inactive = no such curve, though single readings can be large; an effect the other way counts as inactive or inconclusive. Unless noted, % is scaled to controls: 0 for no effect and ±100 for the full control effect.

SMILES	DT40 TDP1 no CPT	HT1080 IDH1KD tx	IL-1B inflam inh	HT1080-NT tox	DT40 TDP1 CPT
CC(CCCC(C)(C)O)NC(=O)c1cc(COc2ccc3ncccc3c2)on1 (stereo unspecified)	4.61µM*	-22.4%	-0.5	-5.3%	8.2µM*
C[C@H](CO)N1C[C@H](C)[C@@H](CN(C)Cc2ccc(-c3ccccc3)cc2)Oc2ncc(C#C[C@@H](C)O)cc2C1=O	?	-22.5%	-20.6	-23.2%	?
COc1cccc(CNS(=O)(=O)c2ccc3c(c2)CCN3C(=O)C2CC2)c1	?	-14.6%	10.5	-0.5%	?
Cc1nc2c(-c3ccccc3)c(C)nn2c(C)c1CCC(=O)N1CCOCC1	-19.0%	?	-8.6	1.5%	-6.3%
C(=C\c1ccnc2ccccc12)/c1cc2c3c(c1)CCCN3CCC2	2µM*	·	·	·	2.24µM*
CCC12CN3CC(C)(CN(C1)C3c1c[nH]c3ccccc13)C2=O (stereo unspecified)	23.1µM*	·	·	·	?
O=C(CSc1ccc(C(F)(F)F)cn1)Nc1ccccc1	-1.6%	9.9%	-9.0	17.1%	3.1%
COc1ccccc1CNS(=O)(=O)c1ccc2c(c1)CCCN2C(C)=O	-24.7%	5.5%	43.2	-0.9%	-2.4%
COc1cc2c(cc1OC)C(c1ccc(Cl)cc1)N(c1cccc(C#N)c1)C(=O)C2 (stereo unspecified)	?	·	·	·	23.1µM*
O=C(COc1ccccc1F)Nc1ccc2oc(-c3cccc(Cl)c3)nc2c1	-5.6%	·	·	·	-11.6%
COCCNc1nnc(SCC(=O)Nc2sc3c(c2C(=O)c2ccccc2)CCCC3)s1	?	-24.0%	?	-24.8%	20.6µM*
CCCn1c(C)cc(C(=O)COC(=O)c2ccc(Cl)c(S(=O)(=O)N3CCCC3)c2)c1C	14.6µM*	3.5%	11.2	-2.4%	23.1µM*
O=c1c2cc(Cl)ccc2nc(-c2ccccc2)n1O	-20.3%	-12.6%	25.7	-26.5%	-1.0%
CC(C)Oc1ccc(C(=O)NC2CCN(Cc3ccccc3)CC2)cc1	?	-12.4%	-83.6*	-0.3%	-32.5%
COc1ccccc1OP(=O)(O)Oc1ccccc1OC	-5.5%	7.8%	10.1	9.9%	12.0%
COc1ccc(CNC(=O)CCCN2C(=O)CSc3c2c(C)nn3-c2ccccc2)c(OC)c1	16.4µM*	·	·	·	?
O=C(NN1C(=O)NC2(CCCCC2)C1=O)c1ccc(Cl)c(Cl)c1	10.4%	-6.1%	-14.1	0.6%	-25.5%
O=C(NC(=S)NC1CCN(Cc2ccccc2)CC1)c1ccc(F)cc1	14.6µM*	0.2%	-25.9	-2.1%	?
CC(C)(C)NC(=O)C(c1ccc(-c2ccccc2)cc1)N(C[C@H]1CC[C@@H]([C@@H]2CC[C@H](CO)O2)O1)C(=O)c1ccc(-c2ccccc2)cc1 (stereo partly specified)	14.6µM*	?	-54.7*	-21.2%	?
CCOc1ccccc1NC(=O)c1ccc(NC(=O)C2CCCO2)cc1 (stereo unspecified)	-15.2%	0.5%	-23.5	11.1%	-1.4%
Cc1cccc(CNc2ncncc2-c2ccccc2CN(C)C)c1	-11.6%	·	·	·	-4.4%
C[C@@H](CO)NC(=O)c1[nH]cnc1C(=O)Nc1cccc(Cl)c1	?	-3.9%	-13.9	16.3%	1.6%
CC(C)(O)CCc1c(-c2ccc(O)cc2O)oc2c3c(cc(O)c2c1=O)OC(C)(C)C=C3	16.4µM*	-14.8%	-13.6	-0.3%	11.6µM*
COc1ccc([N+](=O)[O-])cc1NC(=O)C(C)OC(=O)CN1C(=O)C2CC=CCC2C1=O (stereo unspecified)	-18.5%	-9.4%	-62.9*	-11.1%	7.9%
CN1CCC/C1=C/C=C1\SC(=S)NC1=O	-3.0%	13.2%	-20.0	-2.8%	-16.2%
SMILES	DT40 TDP1 no CPT	HT1080 IDH1KD tx	IL-1B inflam inh	HT1080-NT tox	DT40 TDP1 CPT
COc1ccc(/C=C2\N=C(C)OC2=O)cc1OC	-22.0%	1.2%	-8.8	7.4%	10.3µM*
Cc1cc(=O)[nH]c2c(C)cc(S(=O)(=O)Nc3ccc(O)cc3)cc12	0.4%	-2.9%	0.0	-1.4%	-16.7%
O=c1[nH]c(=O)n([C@H]2C[C@@H](O)[C@@H](CO)O2)cc1F	1.58µM*	·	·	·	5.01µM*
COc1ccc(-c2oc3ccccc3c(=O)c2OC(C)=O)cc1	16.4µM*	?	19.2	?	23.1µM*
CCOc1ccc(CNC(=O)CCn2c(=O)c3cccn3c3cccnc32)cc1	-12.2%	·	·	·	-7.4%
COc1cc2c(cc1OC)C(C)N(C(=O)Cc1ccc(C(F)(F)F)cc1)CC2 (stereo unspecified)	?	4.1%	8.2	-6.5%	?
CCn1ccnc1CN(C)Cc1nc(Cc2cccc(C(F)(F)F)c2)no1	-13.7%	-0.2%	19.6	2.2%	-3.0%
COc1ccc(C)cc1N(C(=O)c1ccco1)C(C(=O)NC1CCCC1)c1ccc(N2CCOCC2)cc1 (stereo unspecified)	9.2µM*	-1.0%	-58.5*	-2.8%	-12.9%
CCN(CC)S(=O)(=O)c1cc(NC(=O)C2CC(=O)N(Cc3ccccc3)C2)ccc1Cl (stereo unspecified)	16.4µM*	-29.3%	-14.2	-2.8%	?
Cc1ccc(NC(=O)Cn2nnc(C(=O)NCCc3ccccc3)c2N)cc1	21.7%	·	·	·	-13.0%
Cc1ccc(-n2ncc3c2CC(C)(C)CC3NC(=O)c2ccccn2)cc1 (stereo unspecified)	?	?	-81.0*	?	?
Cc1ccccc1CNC(=O)c1ccccc1	1.0%	14.2%	12.9	2.8%	?
CCOC(=O)c1ccc(NC(=O)CCc2nc(-c3ccccc3Cl)no2)cc1	14.6µM*	?	54.4	?	16.4µM*
O=C(NCC1CCCO1)C(c1ccco1)N(Cc1ccc(F)cc1)C(=O)CN1C(=O)c2ccccc2S1(=O)=O (stereo unspecified)	-25.6%	10.7%	7.8	4.5%	-8.6%
Fc1ccc(Nc2ncncc2-c2ccoc2)cc1	-11.5%	·	·	·	-14.5%
COc1ccc(CNC(=O)c2c(C)oc3c2C(=O)c2ccccc2C3=O)cc1	10.3µM*	-9.8%	37.2	?	8.2µM*
Cc1oc2ccc(O)c(CN3CCN(C)CC3)c2c1C(=O)Nc1cccc(C(F)(F)F)c1	?	·	·	·	14.6µM*
Cc1ccccc1C(=O)N1CCC(n2nccc2NC(=O)C2CC2)CC1	-3.5%	-1.5%	1.3	-2.1%	0.0%
CN(c1ccccc1)S(=O)(=O)c1cccc(C(=O)NCC(c2cccs2)N2CCOCC2)c1 (stereo unspecified)	16.4µM*	-0.2%	14.8	-3.4%	?
Cc1cc(C)c(OCCN(C)C)c(Cl)c1	6.3%	24.0%	-5.6	23.2%	-1.8%
COc1ccc(N2CCN(C(c3cccs3)C(C)NC(=O)c3ccc4c(c3)OCO4)CC2)cc1 (stereo unspecified)	20.6µM*	-6.3%	8.2	-10.2%	?
O=C(O)c1cccc(NS(=O)(=O)c2ccc(C3CCCCC3)cc2)c1	0.2%	-11.1%	-23.1	1.2%	0.8%
